This is part of a sample that, as a whole, favours compounds with a hit. Of some 83,000 tested, about 20% had one in any assay.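 Compound tested at a single concentration for 48 hours in 96-well plates; a percent growth value below 10 was scored as active.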 The source made the active and inactive calls.
What was measured:
Experiment in all cases: NCI-60 one-dose screen, 48 h (100 = growth as untreated, 0 = no growth, -100 = all killed)
Conditions in all cases: 10 µM unless noted
[1] = test system: OVCAR-8 ovarian
[2] = test system: OVCAR-5 ovarian
[3] = test system: SK-OV-3 ovarian
[4] = test system: IGROV1 ovarian
[5] = test system: OVCAR-3 ovarian
[6] = test system: HS 578T breast
[7] = test system: NCI/ADR-RES ovarian
[8] = test system: T-47D breast
[9] = test system: BT-549 breast
[10] = test system: MDA-MB-435 melanoma
[11] = test system: SW-620 colon
[12] = test system: MCF7 breast
[13] = test system: HCT-116 colon
[14] = test system: HCC-2998 colon
[15] = test system: KM12 colon
[16] = test system: OVCAR-4 ovarian
[17] = test system: RPMI-8226 leukemia

Measured: growth

CC(=O)CC(c1cccs1)c1c(-c2ccccc2)[nH]c2ccccc12 (centres undefined)
inactive: [1] 92.5% | [2] 99.8% | [3] 90.1% | [4] 83.3% | [5] 86.4% | [6] 82.1% | [7] 69% | [8] 84.6% | [9] 105% | [10] 98% | [11] 90.4% | [12] 92.2% | [13] 89.9% | [14] 97.8% | [15] 94.3%

CCCCNc1nc(NN2C(=O)c3cccc4cccc(c34)C2=O)nc(-n2cnc3ccccc32)n1
inactive: [1] 93.3% | [2] 83.8% | [16] 67.7% | [3] 99.3% | [4] 80.4% | [5] 86.3% | [6] 81.9% | [7] 91.5% | [8] 74.7% | [9] 98.8% | [10] 99.2% | [11] 109% | [12] 72.6% | [13] 88.3% | [14] 105% | [15] 25.4%

CCN(CC)Cc1cc(Nc2c3ccc(Cl)cc3nc3ccc(OC)cc23)ccc1O
inactive: [1] 37.5% | [2] 51.2% | [16] 58.6% | [3] 54.7% | [4] 29.6% | [5] 56.6% | [6] 72.7% | [7] 42.3% | [8] 67.5% | [9] 81.4% | [10] 60.2% | [11] 31.7% | [12] 17.4% | [13] 12.8% | [14] 43.6% | [15] 40.6%

N/C(=N\c1nc2ccccc2s1)NC(=O)Nc1cccc2ccccc12
active: [5] -14.2% | [7] -7.24% | [10] -27.7%
inactive: [17] 13.8% | [1] 32.9% | [2] 41.1% | [3] 40.4% | [4] 33.6% | [6] 16.6% | [8] 38.5% | [9] 71.6% | [11] 19.7% | [12] 23.1% | [15] 14.7%

COc1ccc(/C=C/c2c(C(=O)/C=C/c3ccc(C(F)(F)F)cc3)c(C)nc3ccccc23)cc1
active: [17] -25.7% | [1] 9.68% | [2] -33.6% | [4] -57.2% | [5] -71% | [6] 1.9% | [7] 2.01% | [8] -13.3% | [9] -14.2% | [10] -56.5% | [11] -42.3% | [12] 1.41% | [13] -67.8% | [15] -67.6%
inactive: [3] 27.3%

COc1ccc(-c2conc2-c2ccccc2)cc1
inactive: [17] 32.7% | [1] 18.1% | [2] 27.7% | [3] 38.2% | [4] 26.2% | [8] 52.8% | [9] 29.6% | [11] 19.8% | [12] 16% | [14] 19.5%
active: [5] -28.5% | [6] 7.75% | [7] 6.05% | [10] -45.4% | [15] 9.21%

C[C@H](C(=O)Nc1ccc(S(N)(=O)=O)cc1)S(=O)(=O)c1ccccc1
inactive: [1] 99.1% | [2] 111% | [16] 105% | [3] 106% | [4] 98.9% | [5] 117% | [6] 101% | [7] 99.3% | [8] 93.2% | [9] 96.8% | [10] 102% | [11] 110% | [12] 96.1% | [13] 92.1% | [14] 111% | [15] 104%

CN1CCN(c2ccc(-c3cc4c(Nc5ccc(F)c(Cl)c5)ncnn4c3)cc2)CC1
inactive: [1] 70.4% | [2] 95.2% | [16] 71.2% | [3] 92.7% | [4] 49.5% | [5] 77% | [6] 75.2% | [7] 72.5% | [8] 63.4% | [9] 98.5% | [10] 76.4% | [11] 25.2% | [12] 45.3% | [13] 15.7% | [14] 53.8% | [15] 13.8%

COc1cccc(OC)c1C(=O)N[C@@H]1C(=O)N2[C@@H]1SC(C)(C)[C@@H]2C(=O)O
inactive: [1] 107% | [2] 110% | [16] 104% | [3] 99.5% | [4] 99.6% | [5] 119% | [6] 114% | [7] 101% | [8] 98.3% | [9] 95.4% | [10] 105% | [11] 107% | [12] 98% | [13] 97.9% | [14] 105% | [15] 107%

From PubChem BioAssay (NCI)
